PubChem BioAssay AID1347416 (National Center for Advancing Translational Sciences (NCATS), 2020)
The whole screen tested about 4,100 compounds, of which about 1,600 (39%) were called active. Inconclusive results (about 25%) are left out. The call rests on the fitted dose curve; in most records, active means well fitted inhibition curve with a large enough effect; inconclusive means small, poorly fitted or top-dose-only effect; inactive means no such curve, though single readings can be large or run the other way. This is one part of the list. Where a call stands in place of a potency, no number is given.

experiment: qHTS Validation assay for Inhibitors of Plasmodium falciparum Dd2 growth in vitro; further: nearly all actives have a fitted effect of over 70% in size; conditions: P. falciparum Dd2 in RBCs, SYBR Green growth, 72 h; series mostly up to 28.7 µM
Procedure, shortened: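 P. falciparum Dd2-infected red blood cells (2.5% hematocrit, 0.3% parasitemia) grown 72 h at 37 °C under 5% O2 with compounds in a titration, 29 uM to 0.5 nM final. Growth read as SYBR Green-1 fluorescence after ~16 h lysis; artesunate 300 nM as positive control.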
Potency means the concentration at half of the fitted maximal effect.

Row | Structure (SMILES) | Potency
1 | CCOC(=O)c1nc2cc3n(c(CC(C)C)c-2c1C)CC(C)=C3C | 7.5 µM (active)
2 | c1ccc2cc3c(NCCN4CCOCC4)ccnc3cc2c1 | 1.68 µM (active)
3 | O=c1[nH]c(N2CCOCC2)nc2c1CCN(Cc1ccc(Cl)cc1F)CC2 | 3.35 µM (active)
4 | Cc1onc(-c2ccc(Cl)cc2)c1-c1ccnn1S(=O)(=O)c1cccc(C(F)(F)F)c1 | 4.73 µM (active)
5 | Cc1ccccc1-n1c(SCC(=O)Nc2ccc(Cl)cc2Cl)nc(O)cc1=O | inactive
6 | O=C(CNC1=NCCC1)c1ccc2c(c1)OCCO2 | inactive
7 | Cc1cccc(NC2=C/C(=N/S(=O)(=O)c3cccs3)c3ccccc3C2=O)c1 | 0.168 µM (active)
8 | O=c1c([N+](=O)[O-])cccn1Cc1ccc(F)cc1Cl | 4.73 µM (active)
9 | CC(C)CNc1nnnc2c1sc1nc(N3CCOCC3)c3c(c12)CCCC3 | 15 µM (active)
10 | CN1CCN(C(=O)C(C)(C)Oc2nn(Cc3cccc(Cl)c3)c3ccccc23)CC1 | 7.69 µM (active)
11 | CCOC(=O)c1cccc(NC(=O)CCn2c(-c3ccc(F)cc3)cc(C(=O)OCC)c2C)c1 | 0.075 µM (active)
12 | Cc1cccc(N2CCN(c3cccc(C)c3)C2c2cccnc2)c1 | 5.96 µM (active)
13 | CNC(=O)N1CCC(C2CCN(S(=O)(=O)c3cccc(C#N)c3)C2)CC1 (stereo unspecified) | inactive
14 | CCCCCCSc1ccc([C@H]2N[C@@](Cc3ccccc3)(C(=O)OC)[C@H]3C(=O)N(C)C(=O)[C@@H]23)cc1 | 4.73 µM (active)
15 | CCOC(=O)C1=C(O)/C(=C/c2cc(C)n(-c3ccccc3)c2C)N=C1C | inactive
16 | Cc1cc(C)c(S(=O)(=O)Nc2cc(Cl)c3oc4c(c3c2)C(=O)CCC4)cc1C | inactive
17 | O=C(NC1CCN(c2cc(-c3cccs3)[nH]n2)C1)c1cccs1 (stereo unspecified) | inactive
18 | N=c1ccn(Cc2ccc(Cl)cc2)cc1 | 8.41 µM (active)
19 | Cn1nc(C(=O)NCC(=O)N2CCCCCCNC(=O)CC2c2ccccc2)c2ccccc21 (stereo unspecified) | 2.11 µM (active)

Row | Structure (SMILES) | Potency
20 | Cc1nc(N2CCN(C)CC2)c2c3c(sc2n1)CCCC3 | inactive
21 | Cn1cnc2ccc(-c3cccc(O)c3)nc2c1=O | 6.11 µM (active)
22 | O=C(NCCN1CCCCCC1)C1CCCN1S(=O)(=O)c1cccc2nsnc12 (stereo unspecified) | inactive
23 | CCO[C@H]1CN(C(=O)CCc2nc3c(C)c(C)ccc3[nH]2)C[C@@H]1O | inactive
24 | CC(C)CN(CCNC(=O)c1cc(-c2ccc(Cl)s2)nc2ccccc12)CC(C)C | 7.5 µM (active)
25 | C1CCC(CNc2c3c(nc4nnnn24)CCCC3)CC1 | 13.3 µM (active)
26 | CC(NCc1ccccc1)c1ccccc1O (stereo unspecified) | 5.31 µM (active)
27 | COCCNc1ncccc1-c1noc([C@@H]2CCCN2Cc2ccccn2)n1 | 7.69 µM (active)
28 | CCOc1ccc(NC(=O)c2cnn3c2NC(c2cccc(OC)c2)=CC3c2ccccc2)cc1 (stereo unspecified) | 4.73 µM (active)
29 | CN(C)c1cc(N2CCCC(NC(=O)c3ccsc3)C2)ncn1 (stereo unspecified) | inactive
30 | COc1ccc(OC)c(CCNC(=O)c2nc(-c3ccc(Cl)cc3)n3c2CCCCC3)c1 | inactive
31 | CN(C)C[C@H]1C[C@@H](CO)CN(C(=O)c2ccccc2OC(F)(F)C(F)F)C1 | inactive
32 | Cc1ccc(CNCC(O)(c2ccccc2)c2ccc(Cl)cc2)cc1 (stereo unspecified) | 2.99 µM (active)
33 | Cc1sc(NC(=O)c2ccco2)c(C(c2cccnc2)N2CCC(C)CC2)c1C (stereo unspecified) | 5.31 µM (active)
34 | CN(C)C(=O)c1cccnc1OC1CCN(CCc2ccccc2)CC1 | inactive
35 | O=c1c(NCCc2ccccc2)c(-c2ccccc2)c1=O | inactive
36 | Oc1ccc(Br)cc1Cn1nnc2ccccc21 | inactive
37 | CC(C)N1C(=S)N(Cc2ccco2)C(=O)C1CC(=O)Nc1ccccc1 (stereo unspecified) | 1.68 µM (active)
38 | Cc1cn2nc(-c3nc(C4CCCN(C(=O)c5cccc(Cl)c5)C4)no3)cc2c(=O)[nH]1 (stereo unspecified) | inactive

Row | Structure (SMILES) | Potency
39 | CCc1noc(-c2cn(C3CCN(C(=O)c4ccc(F)c(F)c4)CC3)nn2)n1 | inactive
40 | CCOC(=O)N1CCN(C(=O)c2ccccc2-c2ccccc2)CC1 | inactive
41 | Cc1ccc(C(=O)N2CCCC(n3cc(-c4nc(-c5ccccc5)no4)nn3)C2)cc1 (stereo unspecified) | inactive
42 | O=C(Nc1ccccc1N1CCCC1)c1cc2ccccc2o1 | inactive
43 | O=C(c1ccccc1F)N1CCCC2(C1)C(=NC1CCCC1)NC(=O)N2c1cc(F)cc(F)c1 (stereo unspecified) | inactive
44 | CC1(CCCCN2CCOCC2)COc2ccc(C(=O)Nc3ccc4[nH]ccc4c3)cc2N1 (stereo unspecified) | inactive
45 | CC(C)c1ccc(-c2noc(SCC(=O)N3CCN(c4ccc(F)cc4)CC3)n2)cc1 | 0.668 µM (active)
46 | CCOc1ccccc1CN1CCC2(CCN(C(=O)OC)CC2)Oc2ccccc21 | inactive
47 | COc1ccc(-c2ccccc2NC(=O)C2CCCN(Cc3c(O)cccc3OC)C2)cc1 (stereo unspecified) | 2.11 µM (active)
48 | c1ccc(CCNc2ccnc3cc4ccccc4cc23)cc1 | 1.68 µM (active)
49 | COc1ccc2c(c1)c(CN1CCCCCCN(C)C(=O)[C@@H]3CCC[C@@H]31)cn2C | 15 µM (active)
50 | CCCCc1c(C)c(C#N)c2nc3ccccc3n2c1Nc1c(C)n(C)n(-c2ccccc2)c1=O | 2.66 µM (active)
51 | O=C(NCc1nc(-c2ncccn2)no1)c1csc(-c2cccs2)n1 | inactive
52 | O=C(NCc1ccccc1)N1CCC2(CC1)CC(N(C(=O)c1ccccc1)C1CC1)CCO2 (stereo unspecified) | inactive
53 | Cc1nc2c(c(N3CCCC(COc4cccc(F)c4)C3)n1)CCNCC2 (stereo unspecified) | 8.41 µM (active)
54 | Cc1ccc2nc(-c3sc4nc(C)ccc4c3N)[nH]c2c1 | inactive
55 | Cn1nccc1C(=O)N1CCC2(CC1)NCCc1c2[nH]c2ccccc12 | inactive
56 | CNC(=O)[C@@H]1C[C@H](n2cc(CN(C)C(=O)NCC3CCCCC3)nn2)CN1 | inactive
